From PubChem BioAssay (NCI)
This is part of a sample that, as a whole, favours compounds with a hit. Of some 83,000 tested, about 20% had one in any assay.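 Growth was measured after 48 h exposure to one concentration of compound in 96-well plates. Values under 10 count as active.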 Values without a mark were called inactive. Active and inactive are the calls of the source.

Columns and labels:
Experiment in all cases: NCI-60 one-dose screen, 48 h (100 = growth as untreated, 0 = no growth, -100 = all killed)
Details in all cases: 10 µM unless noted
NCI-H23 lung = test system: NCI-H23 lung
NCI-H226 lung = test system: NCI-H226 lung
NCI-H322M lung = test system: NCI-H322M lung
HOP-62 NSCLC = test system: HOP-62 NSCLC
HOP-92 NSCLC = test system: HOP-92 NSCLC
NCI-H522 lung = test system: NCI-H522 lung
A549/ATCC NSCLC = test system: A549/ATCC NSCLC
786-0 renal = test system: 786-0 renal
COLO 205 colon = test system: COLO 205 colon
DU-145 prostate = test system: DU-145 prostate
K-562 leukemia = test system: K-562 leukemia
MALME-3M melanoma = test system: MALME-3M melanoma
MDA-MB-231 breast = test system: MDA-MB-231 breast
RXF 393 renal = test system: RXF 393 renal
SF-268 CNS = test system: SF-268 CNS
SF-295 CNS = test system: SF-295 CNS
SF-539 CNS = test system: SF-539 CNS
UACC-257 melanoma = test system: UACC-257 melanoma
M14 melanoma = test system: M14 melanoma
NCI-H460 lung = test system: NCI-H460 lung

Row | Structure (SMILES) | growth (NCI-H23 lung) | growth (NCI-H226 lung) | growth (NCI-H322M lung) | growth (HOP-62 NSCLC) | growth (HOP-92 NSCLC) | growth (NCI-H522 lung) | growth (A549/ATCC NSCLC) | growth (786-0 renal) | growth (COLO 205 colon) | growth (DU-145 prostate) [%] | growth (K-562 leukemia) | growth (MALME-3M melanoma) | growth (MDA-MB-231 breast) | growth (RXF 393 renal) | growth (SF-268 CNS) [%] | growth (SF-295 CNS) | growth (SF-539 CNS) [%] | growth (UACC-257 melanoma) | growth (M14 melanoma) | growth (NCI-H460 lung)
1 | C=C(C)[C@@H]1CC[C@]2(C(=O)N3CCN(C)CC3)CC[C@]3(C)[C@H](CC[C@@H]4[C@@]5(C)C/C(=C/c6ccc(C(F)(F)F)cc6)C(=O)C(C)(C)[C@@H]5CC[C@]43C)[C@@H]12 | 99.2% | 101% | 96.5% | 96.6% | 78.1% | 94.4% | 92.6% | 90.3% | 105% | 104 | 72.9% | 90.8% | 94.9% | 97.4% | 92.8 | 101% | 88.6 | 98.5% | 94.8% | –
2 | O=[N+]([O-])c1ccc(/C=N\Nc2ccccc2)cc1 | 93.9% | 87.7% | 83% | 95.2% | 100% | 61% | 57.7% | 87.2% | 105% | 97.1 | 25.2% | – | 68.2% | 107% | 73.5 | 55.3% | 107 | 97.2% | 31.6% | –
3 | C#CCC(C)(O)/C=C/C1=C(C)CCCC1(C)C (stereo not given) | 94.5% | 85.4% | 99.4% | 96.9% | 84% | 75.5% | 69.8% | 92.6% | – | 103 | – | 90% | 99.3% | 100% | 95.6 | 95.4% | 102 | 76.4% | – | 103%
4 | Cc1ccsc1-c1ccc2c(c1)COC2(CCCN(C)C)c1ccc(F)cc1 (stereo not given) | 70.6% | 93% | 68.5% | 69.4% | 41.6% | 55.1% | 45.9% | 63.8% | -43.9% (active) | 60 | 1.22% (active) | -14% (active) | 51.1% | 28.2% | 65.2 | 57.1% | 67 | -10.5% (active) | -57.5% (active) | –
5 | Fc1ccc2[nH]cc(-c3nc(-c4c[nH]c5ncccc45)cs3)c2c1 | 43.7% | 47.4% | 74.6% | 47.6% | 24.3% | -7.49% (active) | 31.1% | 41.5% | – | 30.5 | 16.9% | – | 44.4% | 55% | 48.9 | 17.8% | 27.3 | 53.8% | – | 9.85% (active)
6 | COc1ccc(C2CC(=O)c3c(nc4ccc(Cl)cc4c3N)C2)cc1 (stereo not given) | 102% | 104% | 104% | 109% | 98.3% | 100% | 106% | 97% | 114% | 101 | 93.4% | 106% | 114% | 99.3% | 108 | 95.4% | 107 | 113% | 103% | –
7 | CN1CCN(c2nc(-c3cccc4ccccc34)nc3sc4c(c23)CCCCCC4)CC1 | 92.2% | 74.4% | 104% | 75.4% | -0.421% (active) | 88.7% | 95.5% | 87.7% | 91.7% | 102 | 85.3% | 81.3% | 61.8% | 60.9% | 82 | – | 86 | 94.4% | 93.2% | –
8 | O=C(O)c1cccc2c1-c1ccc(Cl)cc1C2 | 106% | 100% | 97.1% | 106% | 112% | 88.2% | 105% | 110% | – | 110 | 97.9% | – | 108% | 124% | 107 | 116% | 104 | 107% | 120% | 113%
9 | Cn1cc(-c2csc(-c3cn(C(=O)OC(C)(C)C)c4ccc(Br)cc34)n2)c2cccnc21 | 92.2% | 101% | 88.9% | 99.2% | 98.7% | 96.3% | 78.5% | 99.9% | – | 108 | 97.6% | – | 75.3% | 88.5% | 94.7 | 79.8% | 106 | 114% | 104% | 62.3%
10 | Cc1ccc(Sc2sc(-c3ccccc3)nc2[P+](c2ccccc2)(c2ccccc2)c2ccccc2)cc1 | -12.2% (active) | -3.15% (active) | -19.1% (active) | -0.272% (active) | -40.4% (active) | -5.65% (active) | 6.14% (active) | 6.12% (active) | -25.3% (active) | 10.7 | 2.4% (active) | -22.4% (active) | -29.5% (active) | -21.5% (active) | 15.5 | -20.9% (active) | 11.8 | 2.98% (active) | – | –
11 | COc1ccc(NC(=O)c2ccoc2COc2ccccc2)cc1 | 95.7% | 98.8% | 101% | 100% | 88.8% | 90.2% | 102% | 96.9% | 110% | 106 | 55% | 99.7% | 95.7% | 93.9% | 97.5 | 98.3% | 96 | 99.7% | 92.1% | –
12 | C[C@@H](C(=O)O)c1ccc2c3cc(Cl)ccc3n(Cc3cc(=O)oc4ccc(Cl)cc34)c2c1 | 95.6% | 103% | 86.3% | 103% | 108% | 90.7% | 102% | 95.9% | 113% | 103 | 98.2% | 89.5% | 106% | 116% | 93.4 | 103% | 102 | 104% | 100% | –
13 | Cc1nn(-c2ccc(Br)cc2)c2nc3[nH]c(=O)[nH]c(=O)c3nc12 | 99% | 103% | 119% | 120% | 110% | 98.1% | 102% | 100% | 115% | 114 | 101% | 108% | 110% | 114% | 110 | 98.6% | 99.7 | 99% | 112% | –
14 | CC/C(=N/NC(N)=O)c1ccccc1 | 98.6% | 97.8% | 102% | 107% | 103% | 99.5% | 96.4% | 98.5% | 119% | 108 | 101% | 105% | 102% | 108% | 107 | 89.8% | 95.1 | – | 106% | –
15 | COc1cc2c3c(c4c5ccccc5[nH]c4c2c(OC)c1OC)C(=O)N(O)C3=O | 54.9% | 42.6% | 37.4% | 38% | 78.4% | 45.7% | 60.3% | 69.6% | 61.1% | 71.7 | 20.8% | 78.5% | 44.2% | 52.2% | 49.3 | 47.8% | 30.9 | – | – | –
16 | Clc1ccc2[nH]cc(-c3nc(-c4c[nH]c5ncccc45)cs3)c2c1 | 51.7% | 63% | 59.1% | – | 43.5% | 46.5% | 21.7% | 27.6% | 18.3% | 42.1 | 13.1% | – | 37.9% | 45.5% | 61.7 | 19.4% | 70.5 | 9.88% (active) | 20.1% | 19%
17 | Cc1cc(N(CCCNc2ccnc3cc(Cl)ccc23)Cc2ccco2)nc(Cl)n1 | 31.5% | 68.1% | 76.6% | – | 27.1% | 59.9% | 67% | 55.6% | 24.5% | 71.6 | 9.75% (active) | 74% | 61.7% | 71.1% | 72.7 | 42.3% | 54.3 | 59.9% | 46.4% | 57.1%
